Screening results (PubChem BioAssay)
aSyn UTR act: Activators working through SNCA 5'UTR binding (MLPCN); AID 1814; activity score, % (tested at 7.5 µM), hits read low; alpha-synuclein 5'UTR reporter, activators screen; hit rate 7.1% among 300,000; in the data active = activity score below about -60%
A number is an active result; . = inactive. A selection follows.

SMILES	aSyn UTR act
CCOC(=O)C1CCCN(C(=O)CC(C)c2ccccc2)C1 (stereo not drawn)	-115
O=C1C=C(N2CCCCC2)c2ccccc2C1=O	.
CCOC(=O)c1cc2cc3ccccc3cc2[nH]1	-299.7
C/C(=N\Nc1ccc(F)cc1F)c1ccc(Br)s1	-81.0
Cc1nc(S(=O)(=O)N(C)c2ccccc2)c(C#N)c(C)c1Cl	-77
CN(C)c1ccc(NC(=O)CCCc2ccccc2)cc1	-120
Oc1oc(-c2ccccc2)nc1/C=N/c1ccccn1	-86.1
CSc1cccc(NC(=O)/C=C/c2ccc(Cl)cc2)c1	-159.7
Cc1ccc(C(=O)NC(=C(Cl)Cl)S(=O)(=O)c2ccc(C)cc2)cc1	-72.2
CCc1cccc2c1Sc1ccccc1CC2N1CCNCC1 (stereo not drawn)	.
CCc1ccc(/C=N/NC(=O)c2cc(-c3ccncc3)nc3ccccc23)s1	.
Cc1nc(N)sc1N=Nc1ccc(F)cc1	-106.9
CN(CCCC(=O)O)c1ccc(N=Nc2ccc([N+](=O)[O-])cc2)cc1	-65
O=C(Nc1ccc2nc(-c3cccnc3)[nH]c2c1)C1CCCCC1	-72.4
Cc1ccc2oc(-c3cccc(NC(=O)Cc4cccs4)c3)nc2c1	-70.5
O=C(c1ccco1)N1CCN(c2ccc(Cl)cc2)CC1	-130
C=CCSc1nnc(-c2ccc(Cl)cc2Cl)o1	-78
Cc1ccc2c(CNCc3ccco3)cc(=O)oc2c1	-65
CCOc1ccc(C(=O)Nc2cc(C)ccn2)cc1	.
C/C(=N\OC(=O)NC(C)C)c1sc(-c2ccccc2)nc1C	-141
CSc1ccc(NC(=O)Nc2cccn(Cc3ccccc3F)c2=O)cc1	-76
CCOC(=O)c1c(C)nc2c3ccccc3ccn12	-90.6
O=C(NCCc1ccccc1)c1ccccc1NS(=O)(=O)N1CCCC1	-88.1
C/C(=N\N=C\c1ccccc1F)c1nnn(-c2nonc2N)c1C	-79
CCn1c(C)nc2cc(C(=O)N/N=C/c3ccccc3)ccc21	-83
SMILES	aSyn UTR act
CC(C)[C@@H](CO)NC(=O)c1ccc2c3n(nc2c1)-c1ccc(Cl)cc1CO3	-179.6
CC(c1nccs1)N(C)C(=O)c1cn(Cc2cccc3ccccc23)nn1 (stereo not drawn)	-86
O=c1[nH]c(-c2ccc(O)cc2)nc2scc(-c3cccs3)c12	-138
CC1Cc2nc(SCC(=O)Nc3ccc4c(c3)OCO4)n(Cc3ccccc3)c(=O)c2S1 (stereo not drawn)	-94.5
Cc1cccc(NC(=O)CCOc2ccccc2)c1	-74
Cn1c(-c2ccccc2)cc2c3no[n+]([O-])c3ccc21	-69.0
Cc1cc(C(=O)CSc2nnnn2C)c(C)n1-c1ccc2c(c1)OCCO2	-125
O=C(NCCc1ccc(F)cc1)Nc1ccc2c(c1)OCO2	-139
CC(C)(C)c1ccc(NC(=O)COC(=O)C2(C)CC2(Cl)Cl)cc1 (stereo not drawn)	-138.1
Nn1c(SCc2ccccc2)nc2c(cnn2-c2ccccc2)c1=O	-89.8
Cc1cccc2c1cnn2C(=O)Nc1ccccc1Cl	-143
O=C(Nc1ccc(F)cc1F)c1ccc2ncsc2c1	-120
Nc1n[nH]c(N)c1N=Nc1ccc2c(c1)OCO2	-228.7
Cc1cc(OCc2cc(C(=O)NC(C)c3c(C)nn(C)c3C)no2)cc(C)c1Cl (stereo not drawn)	-114
O=C(Nc1ccccn1)c1cccs1	-113
COCCNc1oc(-c2ccc(C)cc2)nc1C#N	-107
Cc1ccc(C(=O)C2Oc3ccccc3C3CC(c4ccc(C)cc4)=NN23)cc1 (stereo not drawn)	-82
CCCCc1c(C)nn(-c2nnc3c4ccccc4n(C)c3n2)c1C	-95.6
O=C(Nc1ccc2c(c1)Cc1ccccc1-2)c1ccco1	-160.3
O=C(NCCc1ccccc1F)c1ccc2c(c1)OCCO2	.
CCCC(NC(=O)CCl)c1ccccc1 (stereo not drawn)	-71.8
CCC(Oc1ccccc1)C(=O)Nc1ccc(-c2nnc(-c3ccco3)o2)cc1 (stereo not drawn)	-96.8
O=C(NCCc1ccccc1)c1ccc(Br)o1	-93.1
O=c1c(-c2ccccc2)n[nH]c2ccccc12	-87
O=C(N/N=C1\CCCCc2ccccc21)c1ccccn1	-92
SMILES	aSyn UTR act
O=C(Cn1cnc2ccccc2c1=O)Nc1ccc2c(c1)OCCO2	-110.1
Cc1ccc(C2CCN(C(=O)Nc3ccccc3)C2)cc1 (stereo not drawn)	-151
O=[N+]([O-])c1cccnc1Oc1ccc(C2SCCS2)cc1	-106.3
CC(=O)c1c(C)[nH]c(C(=O)N2CCN(c3cc(Cl)ccc3C)CC2)c1C	.
CCCC(=O)N(CCN1CCOCC1)c1nc2c(F)cc(F)cc2s1	-86
O=C(Nc1cccc(F)c1)Nc1ccc(Cl)cn1	-135
Cc1ccccc1CSc1nnc(-c2ccccn2)n1C	-104
Cc1cc(CN(C)C(=O)c2cc(COc3ccc(F)cc3Cl)on2)n[nH]1	-75
Cc1ccc(NC(=O)N2CCCC2)cc1Cl	-73.2
COc1cc2c(c(OC)c1OC)-c1ccc(OC)c(=O)cc1C(NC(C)=O)CC2 (stereo not drawn)	.
COc1ccccc1Nc1nc(-c2cccs2)cs1	-254
Cc1ccc(N=C2NC(=O)/C(=C\c3cccs3)S2)cc1C	-85
Cc1nc(NC(=O)Nc2ccc(Cl)cc2)sc1C	-164
CC(C)OC(=O)CSc1nc2c(cc1C#N)CCCCC2	-166.0
COCCNc1oc(-c2ccc(Cl)cc2)nc1C#N	-162
